High-throughput results as filed in PubChem BioAssay.
VLA-4 inh: inhibition in a human VLA-4 binding assay; P13612; VLA-4 expressing cells, ligand binding flow cytometry; inhibition, % (about 7 µM as worked out from the volumes in the protocol); actives 0.2% (n = 330,000); AID 2557; in the data active = inhibition above about 50%
MEKK2wt PB1 HTS: raises or lowers MEK5 binding to wildtype human MEKK2 PB1 domain | Q9Y2U5 | bead flow cytometry, Alexa488-MEK5 binding to MEKK2 WT; actives lie on both sides | binding response (% of control), % at 10 µM | actives 1.1% (n = 290,000) | AID 1531; in the data active = binding response below about 67% or above about 130%
MEKK3 PB1 HTS: raises or lowers MEK5 binding to the human MEKK3 PB1 domain | Q99759 | bead-based flow cytometry, Alexa488-MEK5 binding to MEKK3; actives lie on both sides; 0 = blocked by unlabeled MEK5, 100 = vehicle | binding response (% of control), % at 10 µM | actives 1.4% (n = 290,000);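 active = binding response more than 3 SD above or below the average of its plate-row segment, actives on both sides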;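 note: Alexa488 bead fluorescence after subtracting the streptavidin-only scavenger bead signal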
MEKK2 mut-MEK5: signal of MEK5 binding to mutant human MEKK2 PB1 domain; bead flow cytometry, Alexa488-MEK5 binding to MEKK2 mutant; percent response, % at 10 µM; actives 0.35% (n = 290,000); AID 1530; in the data active = percent response above about 24%, passing the limit was not always enough
VLA-4 mod pick: confirmation of allosteric modulators of human VLA-4 integrin | inhibition, % at 6.7 µM | actives 2% (n = 1,300) | shares compounds with VLA-4 inh | U937 cells, HUTS-21 LIBS mAb binding, flow cytometry; LDV ligand present at threefold Kd | AID 2813; in the data active = inhibition above about 40%
Of the large screens only hits and unclear results are named; the others gave an inactive call (follow-up assays come after a bar, where shown). A selection: hits, their analogues and other compounds. The true share with any hit is near 2.2%.

Cc1ccc(C(=O)NCCNS(=O)(=O)c2ccccc2[N+](=O)[O-])cc1	none
COc1ccc(C(C)=O)cc1COC(=O)CNC(=O)c1cc(C)cc(C)c1	VLA-4 inh 52.9 | VLA-4 mod pick inactive
COc1cccc(CNC(=O)Nc2cccs2)c1	VLA-4 inh 92 | VLA-4 mod pick inactive
Cc1nc(C)n(C(C)CNC(=O)c2cccc(Br)c2)n1 (centres undefined)	none
COc1ccc(CC(=O)NNC(=O)CSc2ccc(C)cc2)cc1	VLA-4 inh 53.1 | VLA-4 mod pick inactive
O=C(/C=C/c1c(F)cccc1Cl)Nc1ncccn1	none
CNc1nc(N(C)C)nc(N(C)C)n1	VLA-4 inh 59 | VLA-4 mod pick inactive
CC(C)(C)c1ccc(NS(=O)(=O)c2ccc(N)cc2)cc1	none | VLA-4 mod pick inactive
CCS(=O)(=O)c1ccc(N)cc1	VLA-4 inh 58 (no result: MEKK2wt PB1 HTS, MEKK3 PB1 HTS, MEKK2 mut-MEK5) | VLA-4 mod pick inactive
CN(CC(=O)Nc1ccccc1C(F)(F)F)C(=O)Cn1c(=O)oc2ccccc21	none (no result: MEKK2wt PB1 HTS, MEKK3 PB1 HTS, MEKK2 mut-MEK5) | VLA-4 mod pick inactive
CN(CC(=O)Nc1ccccc1Br)C(=O)CCCSc1nc2ccccc2[nH]1	none (no result: MEKK2wt PB1 HTS, MEKK3 PB1 HTS, MEKK2 mut-MEK5)
CCOC(=O)c1c(C)[nH]c(C(=O)COC(=O)C2CC2C)c1C (centres undefined)	none | VLA-4 mod pick inactive
CCOc1ccccc1C1CC(=O)Nc2cc(OC)c(OC)c(OC)c21 (centres undefined)	none | VLA-4 mod pick inactive
Cc1[nH]c(=O)[nH]c1C(=O)CCCCC(=O)O	none
CN(C)c1ccc(CNS(=O)(=O)c2ccc3c(c2)C(C)(C)C(=O)N3C)cc1	VLA-4 inh 52.3 | VLA-4 mod pick inactive
COc1ccc(C(=O)NCC(=O)N2CCCC(C(F)(F)F)C2)cc1OC (centres undefined)	none (no result: MEKK2wt PB1 HTS, MEKK3 PB1 HTS, MEKK2 mut-MEK5)
Cc1nc(SCC(=O)NCc2ccc3c(c2)OCO3)nc(C)c1C	none (no result: MEKK2wt PB1 HTS, MEKK3 PB1 HTS, MEKK2 mut-MEK5)
Cc1ccc(C)c(-n2cc(CNCCCn3cccn3)c(-c3ccccc3)n2)c1	none
C=CCOc1ccc(C2NC(=S)NC3=C2CCc2ccccc23)cc1 (centres undefined)	none
OC[C@H]1O[C@@H](n2cnc3c(NC4CCCC4)ncnc32)[C@H](O)[C@@H]1O	none | VLA-4 mod pick inactive
CCc1noc(C)c1C(=O)OCC(=O)N(C)c1c(N)n(Cc2ccccc2)c(=O)[nH]c1=O	none (no result: MEKK2wt PB1 HTS, MEKK3 PB1 HTS, MEKK2 mut-MEK5)
CCOC(=O)c1c(C)[nH]c(C(=O)COC(=O)c2cnccn2)c1C	none (no result: MEKK2wt PB1 HTS, MEKK3 PB1 HTS, MEKK2 mut-MEK5) | VLA-4 mod pick inactive
O=C(O)CC1c2ccccc2C=Cc2ccccc21	none (no result: MEKK2wt PB1 HTS, MEKK3 PB1 HTS, MEKK2 mut-MEK5)
CC1(C(=O)O)CCC(C(=O)Nc2ccc(F)cc2)C1(C)C (centres undefined)	none
CC(C)c1ccc(C(=O)COC(=O)C(O)c2ccccc2)cc1 (centres undefined)	none (no result: MEKK2wt PB1 HTS, MEKK3 PB1 HTS, MEKK2 mut-MEK5)
O=c1cc(O)c2ccc(O)cc2o1	none
N#Cc1ccsc1NC(=O)CCN1C(=O)C2CCCCC2C1=O (centres undefined)	none (no result: MEKK2wt PB1 HTS, MEKK3 PB1 HTS, MEKK2 mut-MEK5)
Cc1ccc(S(=O)(=O)N2CCOCC2)cc1C(=O)NCC1CCCCC1	none (no result: MEKK2wt PB1 HTS, MEKK3 PB1 HTS, MEKK2 mut-MEK5)
COc1ccc(C2=CCC3CCCCN3C2)cc1OC (centres undefined)	none (no result: MEKK2wt PB1 HTS, MEKK3 PB1 HTS, MEKK2 mut-MEK5)
CCN(c1ccccc1)S(=O)(=O)c1ccc2c(c1)C(C)(C)C(=O)N2C	none
N#Cc1c(-c2ccc(Cl)cc2Cl)nc2n(c1=O)CCS2	VLA-4 inh 92 | VLA-4 mod pick inactive
CCOc1cnn(-c2ccccc2)c(=O)c1Cl	none | VLA-4 mod pick inactive
COc1ccc(-n2cnc3cc(C(=O)NCCN4CCOCC4)ccc32)cc1	none | VLA-4 mod pick inactive
COc1ccc(CNC(=O)C2CCN(S(C)(=O)=O)CC2)c(OC)c1	VLA-4 inh 52.9 | VLA-4 mod pick inactive
Cc1ccc(OCc2nnc(SCC(=O)N3C(C)CCCC3C)o2)cc1 (centres undefined)	none
COc1ccc(-n2c(C)nc3cc(C(=O)NCCN4CCOCC4)ccc32)cc1	none
O=C(O)C(Cc1c[nH]c2ccccc12)NS(=O)(=O)c1ccc(Cl)c(C(F)(F)F)c1 (centres undefined)	none
CCOCC(O)CNc1ccccc1 (centres undefined)	none | VLA-4 mod pick inactive
CCc1ccccc1NC(=S)NC1CC2CCC(C1)N2Cc1ccco1 (centres undefined)	none
CSc1ccc(C(=O)c2[nH]c(=O)[nH]c2C)cc1	VLA-4 inh 54.9 (no result: MEKK2wt PB1 HTS, MEKK3 PB1 HTS, MEKK2 mut-MEK5) | VLA-4 mod pick inactive
COc1ccc(S(=O)(=O)N(CC(=O)N2CCCCCC2)c2ccccc2OC)cc1	none
COc1ccc(N(CC(=O)Nc2cccc(OC)c2)S(=O)(=O)c2c(C)nn(C)c2C)cc1	none | VLA-4 mod pick inactive
O=C(N/N=C/c1cc(Cl)cc(Cl)c1O)c1ccncc1	none
